Screens: PubChem, Broad Institute
T cruzi growth-1 = inhibitors of T. cruzi proliferation | inhibition, % at 8.34 µM | T. cruzi beta-gal in NIH3T3, GalScreen luminescence, 90 h | 5.9% of 77,000 active;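 active means mean inhibition above about 93%, with at least 55% of replicates each passing it, limit read from the data, passing the limit was not always enough; inconclusive means only one of those two conditions holds; inactive means neither condition holds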
C diff HTS = C. difficile growth inhibition; growth activity, negative = inhibition, % at 16 µg/mL (by protocol); 0.25% of 86,000 active; Clostridium difficile clinical isolate growth, OD600, 24 h; hits give low values;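 active means mean growth activity at or below -80% and every replicate also at or below -80%; inconclusive means mean at or below -80% but some replicate above -80%; inactive means mean growth activity above -80%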;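 further: 0% = DMSO wells and -100% = levofloxacin 16 µg/mL wells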
Pf Dd2 inh = inhibitors of Plasmodium falciparum Dd2 growth | P. falciparum Dd2 growth, SYBR Green, 72 h; hits give low values | activity change, % at 10 µM | 2.3% of 94,000 active; in the data active means activity change below about -80%; inconclusive means no clear call, values can overlap the other calls
T cruzi growth-2 = inhibitors of T. cruzi proliferation; shares compounds with T cruzi growth-1; T. cruzi beta-gal in NIH3T3, GalScreen luminescence, 90 h; inhibition, % at 8.35 µM; 72% of 5,600 active;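 active means mean replicate inhibition above about 95% and at least 55% of replicates individually reaching it, limit read from the data; inconclusive means only one of the two criteria is met; inactive means neither criterion is met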
T cruzi growth-3 = inhibitors of T. cruzi proliferation | shares compounds with T cruzi growth-1 | T. cruzi beta-gal in NIH3T3, GalScreen luminescence, 90 h | 21% of 5,600 active | inhibition, % at 2.09 µM;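 active means mean inhibition above about 95%, with at least 55% of replicates also reaching it, limit read from the data; inconclusive means meets just one of the two conditions; inactive means meets neither condition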;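 further: plate controls were neutral control median for no effect and positive control median for full effect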
NIH3T3 tox = NIH/3T3 (mouse) viability loss | AID 651742 | 14% of 5,600 active | cytotoxicity (signal decrease), % at 8.35 µM | shares compounds with T cruzi growth-1 | NIH/3T3 viability, CellTiter-Glo ATP luminescence, 90 h;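 active means mean signal decrease across replicates above about 35% based on untreated-well scatter, with enough replicates individually passing, limit read from the data; inconclusive means no rule stated though some were filed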;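 further: 0% = median of neutral control wells and 100% = median of positive control wells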
3T3 cytotox 2 = cytotoxicity in mouse NIH/3T3 fibroblasts | shares compounds with T cruzi growth-1 | AID 651744 | NIH/3T3 viability, CellTiter-Glo ATP luminescence, 90 h | inhibition, % at 24.9 µM | 56% of 5,600 active;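 active means mean loss of cell viability signal at or above a set limit, and enough replicates individually reaching it; inconclusive means meets only the mean limit or only the replicate share; inactive means meets neither condition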;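 further: 0% = median of neutral control wells and 100% = median of positive control wells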
An asterisk follows results filed as active; ? = inconclusive; . = no result given. Sampled rows, rich in hits. Any-hit rate of the full collection: about 6.7%.

SMILES	T cruzi growth-1	C diff HTS	Pf Dd2 inh	T cruzi growth-2	T cruzi growth-3	NIH3T3 tox	3T3 cytotox 2
COc1cccc(NC(=O)N(C)C[C@H]2OCc3ccccc3-c3c(n(C)c4ccccc34)C(=O)N([C@@H](C)CO)C[C@H]2C)c1	72	-12	-59	.	.	.	.
CCCNC(=O)N(C)C[C@H]1Oc2cc(C#CCN(C)C)ccc2S(=O)(=O)N([C@@H](C)CO)C[C@@H]1C	?	-4	-4	88	36	-24	-20
O=C(NCC1CC1)[C@@H]1[C@@H](CO)[C@@H]2Cn3c(ccc(-c4cccnc4)c3=O)[C@@H]2N1C(=O)NC1CCCC1	?	0	2	-1	32	-6	15
Cc1ccc(S(=O)(=O)N(C)C[C@H]2Oc3ccc(NC(=O)CCCCCC(=O)Nc4ccccc4N)cc3CC(=O)N([C@H](C)CO)C[C@H]2C)cc1	47	-3	-67	.	.	.	.
C[C@H](CO)N1C[C@H](C)[C@H](CN(C)Cc2ccc(Cl)c(Cl)c2)OCCCC[C@H](C)Oc2ccc(NC(=O)C3CCCCC3)cc2C1=O	94	5	-44	.	.	.	.
CN1C(=O)c2cc(NC(=O)c3cccc(Cl)c3)ccc2OC[C@@H]2O[C@H](CC(=O)NC3CCCCC3)CC[C@@H]21	100*	-5	-45	99*	60	18	60*
C[C@@H]1CN([C@H](C)CO)C(=O)c2cccc(NC(=O)C3CCOCC3)c2O[C@@H]1CN(C)Cc1ccc(C(=O)Nc2ccccc2N)cc1	81	5	3	.	.	.	.
C[C@H]1CN([C@@H](C)CO)C(=O)c2cc(-c3cncnc3)cnc2O[C@@H]1CN(C)C(=O)c1ccccc1F	76	-1	-6	.	.	.	.
Cc1ccc(-c2ccc3c(c2)O[C@@H](CN(C)Cc2ccccc2)[C@H](C)CN([C@@H](C)CO)S3(=O)=O)cc1	116*	17	-54	99*	104*	37*	104*
COc1ccc(CN(C)C[C@H]2OCCCC[C@@H](C)Oc3ccc(NC(=O)c4ccncc4)cc3C(=O)N([C@@H](C)CO)C[C@@H]2C)cc1	26	4	-48	.	.	.	.
C[C@H](CO)N1C[C@H](C)[C@H](CN(C)S(=O)(=O)c2ccc(Cl)cc2)OCCCC[C@H](C)Oc2ccc(NC(=O)Nc3ccc4c(c3)OCO4)cc2C1=O	104*	3	-69	103*	102*	-2	16
CCCC(=O)Nc1ccc2c(c1)C(=O)N(C)[C@H]1CC[C@@H](CC(=O)NCCN3CCCCC3)O[C@H]1CO2	99*	-8	2	98*	95	15	1
CC(C)CC#Cc1ccc2c(c1)O[C@H](CN(C)Cc1cccc(F)c1)[C@@H](C)CN([C@@H](C)CO)S2(=O)=O	46	21	-57	.	.	.	.
COCC(=O)N1CC2(C1)[C@@H](c1ccc(-c3ccc(F)cc3)cc1)[C@H](CO)N2C(C)=O	.	1	12	.	.	.	.
Cc1ccc(S(=O)(=O)Nc2ccc3c(c2)CC(=O)N([C@H](C)CO)C[C@@H](C)[C@H](CN(C)Cc2ccc4c(c2)OCO4)O3)cc1	104*	-14	50	106*	55	14	25*
C[C@@H]1CN([C@H](C)CO)C(=O)c2cccc(NC(=O)CCCCCC(=O)Nc3ccccc3N)c2O[C@H]1CN(C)C(=O)Nc1cccc2ccccc12	.	-1	-73	.	.	.	.
COCC(=O)Nc1ccc2c(c1)OC[C@@H](C)N(Cc1cncnc1)C[C@H](C)[C@H](OC)CN(C)C2=O	.	-2	37	.	.	.	.
O=C(C1CCCCC1)N1CC[C@@H]2[C@@H](CO)Nc3ccc(C#Cc4ccc(F)cc4)cc3[C@@H]21	.	42	-70	.	.	.	.
CS(=O)(=O)N1[C@H](C#N)[C@H](c2ccc(C#Cc3cccc(F)c3)cc2)[C@H]1CO	?	-7	-30	?	83	0	32*
N#C[C@H]1[C@H](c2ccc(C3=CCCCC3)cc2)[C@@H](CO)N1S(=O)(=O)c1ccccc1	86	4	-18	.	.	.	.
C[C@H](CO)N1C[C@H](C)[C@H](CN(C)S(=O)(=O)c2ccc(Cl)cc2)OCCCC[C@H](C)Oc2ccc(NC(=O)CCC(F)(F)F)cc2C1=O	71	6	-77	.	.	.	.
C[C@@H]1CN([C@@H](C)CO)S(=O)(=O)c2ccc(C3=CCCC3)cc2O[C@@H]1CN(C)Cc1ccccc1	107*	1	9	?	68	33	106*
COCC(=O)N1CCCCN2[C@@H](CO)[C@@H](c3ccc(-c4ccc(OC)cc4)cc3)[C@@H]2C1	103*	-2	17	83	77	-6	-4
C[C@@H]1CCCCO[C@@H](CN(C)C(=O)Nc2ccc(C(F)(F)F)cc2)[C@@H](C)CN([C@@H](C)CO)C(=O)c2cc(N(C)C)ccc2O1	100*	1	20	111*	39	-4	-25
COc1ccc(C(=O)Nc2ccc3c(c2)C(=O)N(C)[C@H]2CC[C@H](CC(=O)NCC4CC4)O[C@H]2CO3)cc1	27	-8	.	.	.	.	.
SMILES	T cruzi growth-1	C diff HTS	Pf Dd2 inh	T cruzi growth-2	T cruzi growth-3	NIH3T3 tox	3T3 cytotox 2
Cc1noc(C)c1S(=O)(=O)Nc1ccc2c(c1)C(=O)N([C@@H](C)CO)C[C@@H](C)[C@H](CN(C)Cc1ccc3c(c1)OCO3)OCCCC[C@H](C)O2	61	10	-70	.	.	.	.
COc1ccccc1-c1ccc2c(c1)[C@H]1[C@H](CCN1S(=O)(=O)c1cn(C)cn1)[C@H](CO)N2	37	11	-10	.	.	.	.
N#C[C@H]1[C@@H](c2ccc(C#CC3CCCC3)cc2)[C@H](CO)N1C(=O)c1cccc(F)c1	.	56	-59	.	.	.	.
COc1ccccc1C#Cc1cnc2c(c1)C(=O)N([C@H](C)CO)C[C@H](C)[C@H](CN(C)C)O2	67	4	-16	.	.	.	.
COc1ccc(S(=O)(=O)Nc2cccc3c2O[C@@H](CN(C)C(=O)NC2CCCCC2)[C@H](C)CN([C@@H](C)CO)C3=O)cc1	4	1	-31	.	.	.	.
C[C@@H]1CN([C@H](C)CO)C(=O)c2cc(NS(=O)(=O)c3ccc(Cl)cc3)ccc2O[C@@H]1CN(C)Cc1ccc(Cl)c(Cl)c1	44	22	29	.	.	.	.
COc1cccc(C#Cc2ccc3c(c2)[C@H]2[C@H](CCN2C(=O)c2ccccc2F)[C@H](CO)N3)c1	60	-2	-28	.	.	.	.
O=C(Nc1ccccc1)N1CCCCN2[C@H](CO)[C@@H](c3ccc(C#CC4CC4)cc3)[C@H]2C1	91	19	-54	.	.	.	.
COc1ccc(NC(=O)Nc2ccc3c(c2)C(=O)N([C@@H](C)CO)C[C@@H](C)[C@@H](CN(C)C(=O)c2ccccc2)OCCCC[C@@H](C)O3)cc1	12	0	-55	.	.	.	.
COc1ccc(NC(=O)Nc2ccc3c(c2)C(=O)N([C@@H](C)CO)C[C@H](C)[C@@H](CN(C)Cc2ccc4c(c2)OCO4)OCCCC[C@@H](C)O3)cc1	74	18	-72	.	.	.	.
C[C@@H]1CN([C@H](C)CO)C(=O)c2cc(-c3cccc(C(=O)N(C)C)c3)cnc2O[C@H]1CN(C)C	-12	-6	42	.	.	.	.
O=C(c1cccc(F)c1)N1CCCCN2[C@@H](CO)[C@@H](c3ccc(/C=C/c4ccccc4)cc3)[C@@H]2C1	109*	-75	-64	101*	79	66*	105*
